# Screening results as filed in PubChem.
# Compounds with a hit are over-represented: about 17% of the library has one in this group of screens.
# TGFb SMAD3 inh = inhibitors of TGF-b signaling; HepG2 CAGA-GFP TGF-b/SMAD3 reporter, GFP fluorescence, 18 h; TGF-beta stimulated, 500 pg/mL final; Potency, µM (top dose mostly 46.1 µM), most hits filed as inhibitors; 410,000 compounds, 1.2% hits; AID 588855; further: nearly all actives have a fitted effect of over 65% in size
#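 First, reporter cells (HEPG2 CAGA-GFP) rested 2 h at 37 degrees C. Next, compounds were pinned in and TGF-beta added to 500 pg/mL final. After 18 h, GFP was imaged per cell and summed per well.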
# TDP1 cell noCPT = qHTS for Inhibitors of human tyrosyl-DNA phosphodiesterase 1 (TDP1): qHTS in cells in absence of CPT; DT40 Tdp1-/- hTDP1 cells, no CPT, ATP luminescence, 48 h; Potency, µM (doses to about 46.2 µM), most hits filed as inhibitors; 420,000 compounds, 15% hits; further: nearly all actives have a fitted effect of over 55% in size
#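 No-CPT arm: Tdp1-/-;hTDP1 DT40 cells (400/well) plus compounds, incubated ≥48 hr at 37 °C. Readout CellTiter-Glo luminescence.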
# HT1080 IDH1KD tx = kills HT-1080 cells with IDH1 knockdown; HT-1080 IDH1 knockdown viability, ATP luminescence, 48 h; Potency, µM (highest dose often 46.1 µM), hits mostly cytotoxic; 360,000 compounds, 2% hits; AID 686971
#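 Viability of IDH1-knockdown HT-1080 fibrosarcoma cells was assessed by CellTiter-Glo after 48 h at 37 °C with titrated compound; concentration-effect curves were classified by fit quality and response size.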
# DT40 TDP1 CPT = DT40-hTDP1 cell growth loss with CPT | 420,000 compounds, 12% hits | chicken DT40 Tdp1-/-;hTDP1 cells + 20 nM CPT, ATP luminescence, 48 h | Potency, µM (titrated, usually from 46.2 µM), hits mostly inhibitors; further: nearly all actives have a fitted effect of over 55% in size
#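 Chicken DT40 Tdp1-/- cells complemented with human TDP1, 400 cells/well, exposed to compounds plus 20 nM camptothecin for at least 48 h at 37 C; viability read as ATP content by CellTiter-Glo luminescence.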
# HepG2 viability = counter-screen for TGF-b inhibitors: cytotoxicity in HepG2 cells; HepG2 CAGA-GFP viability, ATP luminescence, 18 h; Potency, µM (titrated, usually from 46.1 µM), usual class: cytotoxic; 410,000 compounds, 0.76% hits; AID 588856
#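 CellTiter-Glo luminescence gave cytotoxicity after 18 hours at 37 degrees C. The cells were HepG2 CAGA-GFP in 1% FBS DMEM, stimulated with 500 pg/mL TGF-beta after compound addition. %Activity was normalised to no-cell wells (complete cell-killing) and DMSO (no toxicity), and curves were fitted and classified.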
# HT1080NT lethal = kills 2HG-producing HT-1080-NT fibrosarcoma cells. HT-1080-NT fibrosarcoma viability, CellTiter-Glo ATP luminescence, 48 h. Potency, µM (highest dose often 46.1 µM), usual class: cytotoxic. AID 686970. 360,000 compounds, 1.6% hits;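 further: NT is the 2HG producing partner of a matched IDH1 knockdown line; nearly all actives have a fitted effect of over 55% in size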
#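 Compounds were tested in concentration-response format on HT-1080-NT cells for 48 hours at 37 degrees C. Cell viability came from CellTiter-Glo luminescence; curves were classified by r2, response magnitude and activity.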
# Numbers stand for hits; . = inactive; ? = inconclusive; / = no result shown; [ ] = another dose, or the depositor's remark. The call rests on the fitted dose curve; in most records, active means well fitted curve in the direction sought with a large enough effect; inconclusive means small, poorly fitted or top-dose-only effect, or another doubt; inactive means no such curve, though single readings can be large; an effect the other way counts as inactive or inconclusive.
SMILES,TGFb SMAD3 inh,TDP1 cell noCPT,HT1080 IDH1KD tx,DT40 TDP1 CPT,HepG2 viability,HT1080NT lethal
COc1ccccc1CNc1cc(-c2ccccc2Cl)ncn1,/,15µM,/,16µM,/,/
COc1ccc(Br)cc1/C=C/C(=O)c1ccc(NC(C)=O)cc1,?,4.1µM,?,5.8µM,16µM,?
Cn1c(=O)n(-c2cccc(Cl)c2)c(=O)c2c3c(sc21)COC(C)(C)C3,.,.,.,.,.,.
CCCC(=O)Nc1ccc(S(=O)(=O)N2CCCC2)cc1,?,.,.,.,.,.
O=C(CSc1nnc(-c2ccccn2)o1)Nc1ccccc1,.,.,.,.,.,.
C(=Nc1cccnc1)c1ccc2ccccc2n1,.,1µM,/,0.891µM,.,/
O=C(N/N=C/c1sc(N2CCOCC2)nc1-c1ccccc1)c1cccc(S(=O)(=O)N2CCOCC2)c1,.,4.61µM,?,4.61µM,.,3.66µM
COc1cccc(CNC(=O)[C@@H](C)N2C(=O)N3CCc4c([nH]c5ccc(OC)cc45)C3(C)C2=O)c1 (stereo partly drawn),?,16µM,.,15µM,.,.
COc1ccc(C(=O)NC(=S)NCCc2ccccc2)cc1,.,?,.,?,.,.
Cc1cc(C)c2c(=O)n(CC(=O)Nc3ccc(Br)c(C)c3)sc2n1,?,9.2µM,.,8.2µM,.,.
O=C(CNc1cccc(S(=O)(=O)N2CCCC2)c1)Nc1cccc(C(F)(F)F)c1,?,11.6µM,.,10.3µM,.,.
CCc1c(CN2CCN(c3ccccc3F)CC2)csc1C,.,20.6µM,/,?,.,/
COc1cccc(NC(=O)CN(C)C(=O)CCCc2nc3ccccc3s2)c1,.,.,.,.,.,.
CC[C@]12c3[nH]c4cc(CCC(=O)N(C)C)ccc4c3CCN1C(=O)[C@@H](CC(=O)NCC13CC4CC(CC(C4)C1)C3)C[C@@H]2C(=O)N1CCN(C(=O)c2ccco2)CC1,.,16µM,?,?,.,.
Cc1cccc(CSC2=NCCN2C(=O)c2ccco2)c1,.,.,.,.,.,?
O=C(NC1CCCCC1)C(C1CC1)n1c(=O)c(-c2cc3ccccc3[nH]2)nc2ccccc21 (stereo not drawn),/,?,.,?,/,?
COc1ccc(CNC(=O)c2cc(-c3ccc(C)c(C)c3)n[nH]2)cc1,?,16µM,/,?,.,/
Cc1ccccc1-c1cncnc1NCc1cccnc1,/,.,/,.,/,/
Cc1nc2c(nc1C)C(=O)c1ccccc1C2=O,2.2µM,4.6µM,18µM,3.7µM,3.5µM,?
Cc1ccc(S(=O)(=O)Nc2cc(=O)[nH]c(SCC(=O)Nc3cccc(C)c3)n2)cc1,.,.,.,.,.,.
COc1ccc(OC)c(NC(=O)c2cc(C3CC3)nc3c2c(C)nn3-c2ccc(C)cc2)c1,.,?,/,25.9µM,.,/
CNC(=S)N(Cc1ccc(OC)cc1)Cc1cc2cccc(C)c2[nH]c1=O,.,21µM,.,18µM,.,.
CC(/C=C1\SC(=S)N(CCC(=O)Nc2ccc(O)cc2)C1=O)=C\c1ccccc1,?,18.4µM,?,18.4µM,.,.
CCc1ccc(NC(=O)c2sc3ncnc(N(C)C4CCCCC4)c3c2C)cc1,.,20.6µM,/,18.4µM,.,/
CCN1CCCC1CNC(=O)c1cnn(-c2nccc(-c3cc4ccccc4o3)n2)c1C (stereo not drawn),/,?,/,.[9.04 µM],/,/
SMILES,TGFb SMAD3 inh,TDP1 cell noCPT,HT1080 IDH1KD tx,DT40 TDP1 CPT,HepG2 viability,HT1080NT lethal
O=C(Nc1ccc(S(=O)(=O)C(F)F)cc1)c1cccc(S(=O)(=O)N2CCOCC2)c1,.,14.6µM,.,?,.,.
CC(=O)NC(c1cccc(F)c1)c1nc(/C=C/c2ccccc2)cs1 (stereo not drawn),.,.,.,?,.,.
COC(=O)c1ccc(/C=C2\SC(=S)N(CCCC(=O)N3CCOCC3)C2=O)cc1,.,.,.,.,.,.
COc1ccc(NC(=O)CSC2=Nc3ccccc3N=C(c3ccc(F)cc3)C2)cc1OC,?,?,/,?,.,/
COc1ccccc1-c1cc2nc(C)c(CCC(=O)Nc3cc(C)ccc3C)c(C)n2n1,.,?,/,?,.,/
Cc1ccc2c(c1)[C@H]1[C@H](CO2)[C@H](c2ccccc2)[C@]2(C)C(=O)N(C)CC(=O)N12,.,.,.,.,.,.
O=[N+]([O-])c1ccc(Nc2nc(NCCO)nc(N3CCCC3)n2)cc1,.,20.6µM,.,?,.,.
COc1ccc(Br)c(C(=O)Nc2cc3c(cc2N2CCCCC2)n(C)c(=O)c(=O)n3C)c1,.,8.2µM,/,23µM,.,/
Nc1ccccc1/C=C/c1ccnc2ccccc12,.,3.2µM,/,5µM,.,/
COc1ccc(NC(=O)C(=O)NCCC2CCCCN2S(=O)(=O)c2ccccc2)cc1 (stereo not drawn),.,2.91µM,13µM,4.11µM,.,?
COc1ccc(Cl)cc1NC(=O)c1cnc(N2CCCCC2)c2ccccc12,.,?,/,?,.,/
O=C(NCC1CCCO1)c1ccc(CS(=O)(=O)Cc2ccc(F)cc2)o1 (stereo not drawn),.,.,.,.,.,.
COc1cccc(-c2nc(NCc3ccccc3)c3ccccc3n2)c1O,?,?,?,?,.,?
COC(=O)c1c(NC(=O)C2c3ccccc3Oc3ccccc32)sc2c1CCC(C(C)(C)C)C2 (stereo not drawn),.,?,/,?,.,/
Cc1ccc(/C=N/N2CCN(C3c4ccccc4-c4ccccc43)CC2)o1,?,18.4µM,.,?,.,.
Cc1ccc(NC(=O)CCS(=O)(=O)c2ccc(Br)cc2)c(C)c1,.,.,/,.,.,/
COc1cccc(CNC(=O)CCCn2c(=O)c3cccn3c3cccnc32)c1OC,.,?,/,?,.,/
Cc1nc2ccccc2c(N)c1C(=O)/C=C/c1ccccc1,?,?,11.6µM,?,.,?
CC(=O)N1c2ccc(S(=O)(=O)N3CCC(C(=O)N4CCCCC4)CC3)cc2CC1C (stereo not drawn),.,?,.,?,.,.
